# ± gives the standard deviation of the averaged measurements.
# How the values were obtained:
# Test in all cases: promoter activity interaction Z-score (Lux/OD deviation from empty-vector control); higher = stronger promoter induction by the compound
# [1] = tested on: E. coli BW25113 acrABp lux reporter
# Summary of the method: (§1)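 Four 1:2 dilutions of each compound were tested in biological duplicates on E. coli BW25113 carrying low-copy luxCDABE promoter reporters, either wild type or deleted for one of three genes. Cultures of 40 µl LB Lennox in 384-well plates were kept at 37°C and read for OD600 and luminescence every 30 min for 12 h. Integration windows were 0–8 h for wild type and 1–9 h for deletion strains, and wells under 10% of the median growth value were discarded. The score is a Z-transformed residual of growth-normalised luminescence relative to a control fit.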
# [2] = tested on: E. coli BW25113 micFp lux reporter
# Summary of the method: as §1
# [3] = tested on: E. coli BW25113 ompFp lux reporter
# Summary of the method: as §1
# [4] = 0.062 µg/ml, genetic background: wild type
# [5] = 0.062 µg/ml, genetic background: ΔmarA
# [6] = 0.062 µg/ml, genetic background: Δrob
# [7] = 0.062 µg/ml, genetic background: ΔsoxS
# [8] = 0.12 µg/ml, genetic background: wild type
# [9] = 0.12 µg/ml, genetic background: ΔmarA
# [10] = 0.12 µg/ml, genetic background: Δrob
# [11] = 0.12 µg/ml, genetic background: ΔsoxS
# [12] = 0.25 µg/ml, genetic background: wild type
# [13] = 0.25 µg/ml, genetic background: ΔmarA
# [14] = 0.25 µg/ml, genetic background: Δrob
# [15] = 0.25 µg/ml, genetic background: ΔsoxS
# [16] = 0.49 µg/ml, genetic background: wild type
# [17] = 0.49 µg/ml, genetic background: ΔmarA
# [18] = 0.49 µg/ml, genetic background: Δrob
# [19] = 0.49 µg/ml, genetic background: ΔsoxS
smiles,measurement,setting,value
CN(C)c1ccc(O)c2c1C[C@H]1C[C@H]3[C@H](N(C)C)C(O)=C(C(N)=O)C(=O)[C@@]3(O)C(O)=C1C2=O [Minocycline],promoter activity interaction Z-score,[1]; [4],-0.0516 ± 0.1
same,promoter activity interaction Z-score,[1]; [5],0.0987 ± 0.99
same,promoter activity interaction Z-score,[1]; [6],0.189 ± 0.07
same,promoter activity interaction Z-score,[1]; [7],-0.577 ± 0.76
same,promoter activity interaction Z-score,[1]; [8],0.0573 ± 0.042
same,promoter activity interaction Z-score,[1]; [9],0.356 ± 1.1
same,promoter activity interaction Z-score,[1]; [10],0.339 ± 0.34
same,promoter activity interaction Z-score,[1]; [11],0.263 ± 0.16
same,promoter activity interaction Z-score,[1]; [12],0.223 ± 0.18
same,promoter activity interaction Z-score,[1]; [13],0.273 ± 0.88
same,promoter activity interaction Z-score,[1]; [14],0.387 ± 0.58
same,promoter activity interaction Z-score,[1]; [15],0.196 ± 0.47
same,promoter activity interaction Z-score,[1]; [16],2.47 ± 0.56
same,promoter activity interaction Z-score,[1]; [17],0.55 ± 0.59
same,promoter activity interaction Z-score,[1]; [18],2.62 ± 0.41
same,promoter activity interaction Z-score,[1]; [19],2.95 ± 1.3
same,promoter activity interaction Z-score,[2]; [4],0.172 ± 0.028
same,promoter activity interaction Z-score,[2]; [5],-0.151 ± 0.19
same,promoter activity interaction Z-score,[2]; [6],0.0108 ± 0.022
same,promoter activity interaction Z-score,[2]; [7],-0.429 ± 0.019
same,promoter activity interaction Z-score,[2]; [8],0.33 ± 0.72
same,promoter activity interaction Z-score,[2]; [9],-0.0481 ± 0.0079
same,promoter activity interaction Z-score,[2]; [10],-0.075 ± 0.12
same,promoter activity interaction Z-score,[2]; [11],0.127 ± 0.026
same,promoter activity interaction Z-score,[2]; [12],0.933 ± 0.82
same,promoter activity interaction Z-score,[2]; [13],-0.106 ± 0.069
same,promoter activity interaction Z-score,[2]; [14],0.138 ± 0.07
same,promoter activity interaction Z-score,[2]; [15],-0.0781 ± 0.17
same,promoter activity interaction Z-score,[2]; [16],1.77 ± 1.9
same,promoter activity interaction Z-score,[2]; [17],0.182 ± 0.15
same,promoter activity interaction Z-score,[2]; [18],0.0732 ± 0.00089
same,promoter activity interaction Z-score,[2]; [19],0.743 ± 0.81
same,promoter activity interaction Z-score,[3]; [4],0.0637 ± 0.43
same,promoter activity interaction Z-score,[3]; [5],-0.699 ± 0.25
same,promoter activity interaction Z-score,[3]; [6],0.129 ± 0.49
same,promoter activity interaction Z-score,[3]; [7],-0.457 ± 0.12
same,promoter activity interaction Z-score,[3]; [8],0.41 ± 0.83
same,promoter activity interaction Z-score,[3]; [9],0.0821 ± 0.38
same,promoter activity interaction Z-score,[3]; [10],0.365 ± 0.77
same,promoter activity interaction Z-score,[3]; [11],0.49 ± 0.25
same,promoter activity interaction Z-score,[3]; [12],0.511 ± 0.43
same,promoter activity interaction Z-score,[3]; [13],-0.386 ± 0.46
same,promoter activity interaction Z-score,[3]; [14],0.978 ± 0.71
same,promoter activity interaction Z-score,[3]; [15],0.461 ± 0.59
same,promoter activity interaction Z-score,[3]; [16],1.65 ± 0.69
same,promoter activity interaction Z-score,[3]; [17],1.7 ± 0.75
same,promoter activity interaction Z-score,[3]; [18],1.71 ± 1.5
same,promoter activity interaction Z-score,[3]; [19],2.93 ± 0.19
